Compound activity as filed in PubChem BioAssay.
HT1080NT lethal: qHTS for induction of synthetic lethality in tumor cells producing 2HG: qHTS for the HT-1080-NT fibrosarcoma cell line; HT-1080-NT fibrosarcoma viability, CellTiter-Glo ATP luminescence, 48 h; Potency, µM (series often up to 46.1 µM), inactives show top-dose activity, negative = less viability, hits mostly cytotoxic; 360,000 tested, 1.6% active; AID 686970, 2013;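 also: NT is the 2HG producing partner of a matched IDH1 knockdown line; 0% = DMSO-treated cells and -100% = media-only wells without cells; nearly all actives have a fitted effect of over 55% in size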
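Viability of the 2HG-overproducing fibrosarcoma line after 48 hours of compound exposure at 37 degrees C was determined by luminescence with CellTiter-Glo, and concentration-effect curves were then fitted and categorized.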
KB-3-1 tox: qHTS assay for MDR1-selective chemotherapeutics: Primary screen using the parental adenocarcinoma cell KB-3-1 | Potency, µM (series often up to 46.1 µM), usual class: cytotoxic | AID 1347075, 2019 | KB-3-1 viability, CellTiter-Glo ATP luminescence, 72 h | 400,000 tested, 1.4% active; also: % is scaled to controls: 0 for no effect and ±100 for the full control effect; nearly all actives have a fitted effect of over 60% in size
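Cells are dispensed, compounds pinned in, plates held at 37 °C for 72 h, then CellTiter-Glo is added and luminescence read after 10 minutes. Cell line: parental KB-3-1 in phenol-red-free DMEM, 10% FBS.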
S2 tox: Viability Counterscreen for Primary qHTS for Inhibitors of ATXN expression | S2 cells (HEK-293 line with an ATXN2-luciferase reporter) viability, CellTiter-Fluor protease fluorescence, 24 h | 400,000 tested, 0.49% active | Potency, µM (top dose mostly 56.7 µM), actives largely listed as cytotoxic | AID 651635, 2014; also: nearly all actives have a fitted effect of over 40% in size
KB-V1 MDR tox: qHTS assay for MDR1-selective chemotherapeutics: Primary screen using the drug-selected MDR subline cells KB-V1. KB-V1 MDR cells viability, CellTiter-Glo, 72 h. Potency, µM (doses to about 46.1 µM), actives largely listed as cytotoxic. 400,000 tested, 3.4% active. AID 1347076, 2019; also: % is scaled to controls: 0 for no effect and ±100 for the full control effect; nearly all actives have a fitted effect of over 60% in size
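qHTS viability screen in drug-selected KB-V1 MDR cells: 72 h compound treatment at 37 degrees C, ATP luminescence end point.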
HT1080 IDH1KD tx: qHTS for induction of synthetic lethality in tumor cells producing 2HG: qHTS for the HT-1080-IDH1KD cell line. HT-1080 IDH1 knockdown viability, ATP luminescence, 48 h. Potency, µM (top dose mostly 46.1 µM), inactives show at the top dose activity, negative = toxicity, hits mostly cytotoxic. 360,000 tested, 2% active;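 also: 0% = DMSO wells and -100% = cell-free medium wells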
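CellTiter-Glo luminescence after 48 h compound exposure at 37 degrees C of IDH1-knockdown HT-1080 cells in 5% FBS RPMI. %Activity scaled between DMSO wells and cell-free media wells, with curves fitted and assigned curve classes.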
ATXN2 expr inh: Primary qHTS for Inhibitors of ATXN expression; HEK-293 ATXN2-luciferase reporter, luminescence, 24 h; Potency, µM (highest dose often 57 µM), for the others: top-dose activity change, negative = inhibition, usual class: inhibitors; 360,000 tested, 0.72% active; AID 1745845, 2022; also: % is scaled to controls: 0 for no effect and ±100 for the full control effect; nearly all actives have a fitted effect of over 55% in size
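ATXN2-luciferase reporter cells (luciferase flanked by upstream and downstream ATXN2 gene portions) were treated 24 h at 37 °C with compounds at up to 57 uM. SteadyGlo luminescence gave expression; GF-AFC fluorescence gave viability.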
* hit, by the source's call. Hits are enriched below; roughly 6.2% of the tested compounds scored in any of these assays. Calls follow the shape of the dose curve; as a rule, active = well fitted curve in the direction sought with a large enough effect; inconclusive = small, poorly fitted or top-dose-only effect, or another doubt; inactive = no such curve, though single readings can be large; an effect the other way counts as inactive or inconclusive. Potency is read from the fitted curve at half-maximal effect.

`CC(C)CCC(CCN1CCCC1)c1ccc2c(c1)OCO2` (centres undefined) gave HT1080NT lethal -10.5%, KB-3-1 tox inactive, S2 tox inactive, KB-V1 MDR tox inactive, HT1080 IDH1KD tx -15.7% and ATXN2 expr inh -29.2%.
COC(=O)c1ccc(Oc2cc(C)nc(-n3nc(C)cc3C)n2)cc1 was read as HT1080NT lethal 1.26µM*, KB-3-1 tox 1.3µM*, S2 tox inactive, KB-V1 MDR tox 1.84µM*, HT1080 IDH1KD tx 1.12µM* and ATXN2 expr inh -33.2%.
For CCCCCCOc1ccc(CC(=O)O)cc1 the results were HT1080NT lethal 12.7% and HT1080 IDH1KD tx 16.2%.
`Clc1ccc2c(SCC3CO3)c3ccccc3nc2c1` (centres undefined) gave HT1080NT lethal inconclusive, KB-3-1 tox inconclusive, KB-V1 MDR tox 16.4µM*, HT1080 IDH1KD tx 18.4µM* and ATXN2 expr inh inconclusive.
Screening Oc1ccc(-c2cc(-c3ccc(O)cc3)nc(-c3ccccc3)n2)cc1 returned HT1080NT lethal 11.6µM*, KB-3-1 tox inactive, S2 tox inactive, KB-V1 MDR tox inactive, HT1080 IDH1KD tx inconclusive and ATXN2 expr inh -22.9%.
`COc1ccc(CNCCCSc2nnnn2-c2ccccc2)cc1` gave KB-3-1 tox inactive, S2 tox inactive, KB-V1 MDR tox inactive and ATXN2 expr inh -21.0%.
CCCOc1ccc(C(=O)NNC(=S)NC(=O)c2cccs2)cc1 was read as HT1080NT lethal inconclusive, KB-3-1 tox inconclusive, S2 tox inconclusive, KB-V1 MDR tox inconclusive, HT1080 IDH1KD tx 20.6µM* and ATXN2 expr inh inconclusive.
`O=S1(=O)c2ccccc2N(Cc2cccc(C(F)(F)F)c2)c2ccccc21` gave KB-3-1 tox inconclusive, S2 tox inactive, KB-V1 MDR tox inactive and ATXN2 expr inh -24.5%.
Screening CC(C(=O)c1ccccc1)[n+]1cccc(Cl)c1 (centres undefined) returned KB-3-1 tox inactive and KB-V1 MDR tox inactive.
Screening CCOC(=O)c1c(C)[nH]c(C(=O)N/N=C/c2ccc(Br)cc2)c1C returned HT1080NT lethal 0.146µM*, KB-3-1 tox inconclusive, S2 tox inconclusive, KB-V1 MDR tox inactive, HT1080 IDH1KD tx 0.092µM* and ATXN2 expr inh -34.1%.
Screening Cc1cc(C)nc(NC(=O)/C=C/c2ccc3c(c2)OCO3)c1 returned HT1080NT lethal inconclusive, KB-3-1 tox inconclusive, S2 tox inactive, KB-V1 MDR tox inconclusive, HT1080 IDH1KD tx 4.61µM* and ATXN2 expr inh 34.3%.
CC(C)(C)C(=O)NC(=S)NNC(=O)c1ccc(Cl)cc1Cl was read as HT1080NT lethal 9.2µM*, KB-3-1 tox inconclusive, S2 tox inactive, KB-V1 MDR tox inconclusive, HT1080 IDH1KD tx 18.4µM* and ATXN2 expr inh -22.0%.
For O=C(NC1CCCC1)C(c1ccncc1)N(CC1CCCO1)C(=O)Cn1nnc(-c2cccs2)n1 (centres undefined) the results were HT1080NT lethal 15.7%, KB-3-1 tox inconclusive, S2 tox inactive, KB-V1 MDR tox 23.1µM*, HT1080 IDH1KD tx 3.9% and ATXN2 expr inh -1.2%.
Screening CC(C)N(CC#CCC(O)(c1ccccc1)c1ccccc1)C(C)C returned HT1080NT lethal -16.2%, KB-3-1 tox inactive, S2 tox inactive, KB-V1 MDR tox 13µM*, HT1080 IDH1KD tx 3.6% and ATXN2 expr inh -0.4%.
`COc1ccc(OC)c(/C=N\NC(=O)c2ccc(-c3ccccc3)cc2)c1` gave HT1080NT lethal 3.5%, KB-3-1 tox inactive, S2 tox inactive, KB-V1 MDR tox inactive, HT1080 IDH1KD tx 14.9% and ATXN2 expr inh -19.8%.
Screening Cc1cccc(/C=N\Nc2cn[nH]c(=O)c2Cl)c1 returned HT1080NT lethal -9.7%, KB-3-1 tox inactive, S2 tox inactive, KB-V1 MDR tox 4.11µM*, HT1080 IDH1KD tx inconclusive and ATXN2 expr inh 111.7%.
CN(C)c1ccc(Nc2ncnc3sc4c(c23)CCCC4)cc1 was read as KB-3-1 tox inactive, S2 tox inactive, KB-V1 MDR tox inactive and ATXN2 expr inh -14.1%.
